PubChem BioAssay AID1946 (Johns Hopkins Ion Channel Center, 2009)
The whole screen tested about 2,400 compounds, of which about 180 (7.5%) were called active. This is one part of a sample in which actives are shown more often than they occur. A number with no mark means an inactive call.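 How the source made its calls: active means readout below zero, meaning a drop past 3 SD under the dofetilide-free negative control mean; inactive means the rest.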

What follows are molecules tested against Potassium voltage-gated channel subfamily KQT member 2 (Rattus norvegicus) (UniProt O88943) (assay: rat KCNQ2 channel inhibition by compounds alone, confirmation, counter-screen for hERG block protector project, cell-based, CHO, FluxOR thallium flux (AID 1946)). Conditions: CHO-KCNQ2 cells, FluxOR thallium flux fluorescence; at 10 µM; active compounds read low; zero marks the 3-SD hit cutoff.
Potassium voltage-gated channel subfamily KQT member 2 (Rattus norvegicus), sequence (O88943 whole entry, looked up): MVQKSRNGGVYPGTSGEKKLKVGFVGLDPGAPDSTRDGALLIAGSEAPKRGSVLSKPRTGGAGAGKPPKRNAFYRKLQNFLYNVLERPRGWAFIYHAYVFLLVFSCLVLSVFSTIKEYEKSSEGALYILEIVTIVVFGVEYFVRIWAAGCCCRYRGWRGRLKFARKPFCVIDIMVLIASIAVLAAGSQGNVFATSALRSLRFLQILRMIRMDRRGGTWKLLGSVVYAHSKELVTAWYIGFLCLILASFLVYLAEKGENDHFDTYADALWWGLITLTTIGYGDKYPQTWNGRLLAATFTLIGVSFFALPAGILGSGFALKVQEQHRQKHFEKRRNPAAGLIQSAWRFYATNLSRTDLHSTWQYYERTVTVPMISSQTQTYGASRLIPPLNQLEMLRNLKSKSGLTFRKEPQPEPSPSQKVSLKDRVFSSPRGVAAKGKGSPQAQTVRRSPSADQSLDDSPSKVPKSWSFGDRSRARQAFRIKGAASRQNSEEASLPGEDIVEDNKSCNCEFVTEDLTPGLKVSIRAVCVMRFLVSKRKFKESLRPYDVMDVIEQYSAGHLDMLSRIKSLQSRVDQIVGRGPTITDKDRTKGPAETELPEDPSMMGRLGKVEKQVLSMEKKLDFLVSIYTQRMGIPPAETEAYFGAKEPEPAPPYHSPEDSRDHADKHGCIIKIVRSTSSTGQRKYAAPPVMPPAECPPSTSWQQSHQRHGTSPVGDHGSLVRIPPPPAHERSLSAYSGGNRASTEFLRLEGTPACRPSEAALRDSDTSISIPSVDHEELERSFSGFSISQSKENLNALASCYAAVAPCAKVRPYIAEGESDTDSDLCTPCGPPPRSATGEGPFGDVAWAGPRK
For `Cc1nc(NCc2cccnc2)c2c3c(sc2n1)CC(C)CC3` (stereo unspecified), the activity change vs negative control was 49.7%. For `COc1ccc(-n2c(SCC#N)nnc2-c2cccnc2)cc1`, the activity change vs negative control was -1.2% (active). `CC1Cc2ccccc2N1C(=S)NC(=O)c1cccc(Br)c1` (stereo unspecified) showed an activity change vs negative control of 143%. Work on `O=c1cc(-c2c(F)c(F)c(F)c(F)c2F)oc2ccccc12` yielded an activity change vs negative control of 41.6%. `O=C(NC(=S)Nc1ccccc1N1CCCCC1)c1cccs1` was tested, and the activity change vs negative control was 0% (active). With `O=C(NC(=S)N1CCCc2ccccc21)c1ccccc1` the activity change vs negative control was 21.6%. For `COc1ccc(NC(=O)N2CCN(c3ccc([N+](=O)[O-])cc3)CC2)cc1OC`, the activity change vs negative control was 8.2%. `CCOC(=O)C1CCCN(C(=S)NC(=O)/C=C/c2ccc(F)cc2)C1` (stereo unspecified) was tested, and the activity change vs negative control was 1.2%. Molecule `CC(C)c1ccc(NC(=O)C2CC3CCC2C3)cc1` (stereo unspecified) has an activity change vs negative control of 45.1%. Molecule `COc1ccccc1C(=O)NNC(=O)C(=O)NC(C)(C)C` has an activity change vs negative control of 31.3%. With `S=c1nc(-c2ccccc2)[nH]n1-c1ccccc1` the activity change vs negative control was 73.2%. `Cc1sc2ncnc(SCC(=O)c3ccc(O)cc3O)c2c1C` showed an activity change vs negative control of 24.3%. Molecule `Cc1nn(Cc2ccccc2)c2c1C(c1cccnc1)C(C#N)=C(N)O2` (stereo unspecified) has an activity change vs negative control of 12.9%. In the case of `C=CCN(c1ccc(Cl)cc1)S(=O)(=O)c1cccc(C(=O)O)c1`, the activity change vs negative control is reported as 26.2%. With `CC(NC(=O)NC1CCCCC1)c1ccc2c(c1)OCO2` (stereo unspecified) the activity change vs negative control was 72.4%. With `Cc1ccc(C(=O)Nc2nc3ccccc3c(=O)s2)cc1` the activity change vs negative control was 22.4%. For `CC12CCC(C(=O)NCc3ccc4c(c3)OCO4)(CC1=O)C2(C)C` (stereo unspecified), the activity change vs negative control was 9.1%. `Cc1ccc(C(=O)NNC(=S)NC(=O)c2ccccc2)cc1` was tested, and the activity change vs negative control was -4.5% (active). In the case of `Cc1ccc(-c2nc3ccccc3c(=O)n2O)cc1`, the activity change vs negative control is reported as 29.3%. Work on `CC(NC(=O)NC1CCCCC1)c1ccccc1` (stereo unspecified) yielded an activity change vs negative control of 57.6%. `COc1cc(OC)cc(C(=O)O/N=C(\N)c2cccc(C)c2)c1` showed an activity change vs negative control of 4.9%. In the case of `COc1ccccc1-n1cnc2sc(C)c(C)c2c1=O`, the activity change vs negative control is reported as 11.8%. With `Cc1ccc(C(=C2C3C=CC2C2C(=O)NC(=O)C32)c2ccc(C)cc2)cc1` (stereo unspecified) the activity change vs negative control was -2.6% (active). For `CC[C@@H](C(=O)[C@@H](C)[C@@H](O)[C@H](C)CCc1ccc(C)c(O)c1C(=O)O)[C@H]1O[C@](CC)([C@H]2CC[C@](O)(CC)[C@H](C)O2)C[C@@H]1C`, the activity change vs negative control was 169%. `CC(C)OC(=O)c1c(NC(=O)c2ccco2)sc2c1CCCCC2` was tested, and the activity change vs negative control was 3.9%. `Cc1nc2ccc(C(=O)O)cc2[nH]1` showed an activity change vs negative control of 11.1%. Molecule `CCCN(Cc1ccccc1)C(=S)NC(=O)c1ccccc1[N+](=O)[O-]` has an activity change vs negative control of 120%. `COc1ccccc1C1C(C(=O)c2ccc(C)o2)=C(O)C(=O)N1c1cc(C)on1` (stereo unspecified) showed an activity change vs negative control of 14.4%. Molecule `CC(=O)CSc1ncnc2sc3c(c12)CCC(C)C3` (stereo unspecified) has an activity change vs negative control of 111%. `CCOC(=O)C1CCN(S(=O)(=O)c2cccc3nonc23)CC1` gave an activity change vs negative control of 20.3%. For `S=c1nc(COc2ccccc2)[nH]c2ccccc12`, the activity change vs negative control was 159%. Work on `O=C(NC(=S)N1CCN(c2ccc(C(F)(F)F)cc2[N+](=O)[O-])CC1)c1cccs1` yielded an activity change vs negative control of 30.1%. For `O=[N+]([O-])c1ccc(S(=O)(=O)Nc2ccc(S(=O)(=O)N3CCCC3)cc2)cc1`, the activity change vs negative control was -0.3% (active). With `CCOC(=O)/C(C)=N/NC(=O)c1ccc([N+](=O)[O-])cc1` the activity change vs negative control was 40.5%. `O=c1[nH]c2ccccc2nc1C(F)(F)C(F)F` showed an activity change vs negative control of 15.2%. `Cc1ccccc1OC(=O)n1c(=S)oc2cc(Cl)ccc21` gave an activity change vs negative control of 33.4%. `COc1ccc(C(=O)NC(=S)N(Cc2ccccc2)Cc2ccccc2)cc1` gave an activity change vs negative control of 51.4%. Molecule `O=C(CS(=O)(=O)Cc1ccccc1)Nc1ccc(Cl)cn1` has an activity change vs negative control of 7.9%. `C=CCNC(=S)Nc1sc2c(c1C(=O)OCC)CC(C)(CC)OC2` (stereo unspecified) was tested, and the activity change vs negative control was 38.9%. For `Cc1ccccc1OCC(=O)NNC(=O)c1ccc2c(=O)n3c(nc2c1)CCC3`, the activity change vs negative control was -0.9% (active). Work on `CON/C=N/C(=S)Nc1ncc(C(F)(F)F)cc1Cl` yielded an activity change vs negative control of 51.1%. `O=C(O)CSc1nc2ccccc2nc1Cc1ccccc1F` was tested, and the activity change vs negative control was 29.1%. `COC(=O)c1sc(NC(=S)NC(=O)c2ccccc2C)nc1C` showed an activity change vs negative control of 41%. In the case of `O=C(O)COc1ccc(NC(=O)c2ccc3c(c2)C(=O)N(C2CCCCC2)C3=O)cc1`, the activity change vs negative control is reported as 21.1%. `CC(C)C(=O)Nc1ccc(NC(=O)CCc2ccccc2)cn1` was tested, and the activity change vs negative control was -1.8% (active). `CCC1CCCCN1C(=S)NC(=O)c1cccc([N+](=O)[O-])c1` (stereo unspecified) gave an activity change vs negative control of 55.4%. In the case of `CC(=O)c1ccc(S(=O)(=O)NCc2ccc(C(=O)N(C)CC(=O)Nc3cccc(F)c3)cc2)cc1`, the activity change vs negative control is reported as 5.5%. With `CC(Oc1ccc(Br)cc1Br)C(=O)Nc1cccnc1` (stereo unspecified) the activity change vs negative control was 7.4%. With `O=c1ccn(Cc2ccc(F)cc2)c2ccnc(C(F)(F)F)c12` the activity change vs negative control was -1.9% (active). For `CCCn1c(=S)[nH]c2sc3c(c2c1=O)CCCC3`, the activity change vs negative control was 95%. In the case of `Cc1c(N2C(=O)/C(=C\c3ccccc3O)SC2=S)c(=O)n(-c2ccccc2)n1C`, the activity change vs negative control is reported as 90%. Molecule `Cc1ccc2nsnc2c1S(=O)(=O)Nc1cccc2nsnc12` has an activity change vs negative control of 27.1%. `NC(=O)c1nsc(C(=O)N(CC(=O)NCc2ccccc2)c2ccc(F)cc2)c1N` was tested, and the activity change vs negative control was -0.6% (active). `COc1cccc(C2C3=C(N=c4s/c(=C\c5ccc(OCC(=O)O)cc5)c(=O)n42)c2ccccc2CC3)c1` (stereo unspecified) was tested, and the activity change vs negative control was -16.7% (active). For `Cc1nnc(SCC(=O)Nc2nccs2)n1N`, the activity change vs negative control was 10.1%. `Cc1ccc(-n2nc3ccc(N)cc3n2)c(C)c1` was tested, and the activity change vs negative control was -14.5% (active). `CCN(CC)CCCN1C(=O)c2oc3ccccc3c(=O)c2C1c1cccs1` (stereo unspecified) gave an activity change vs negative control of 44.2%. For `COc1ccc(S(=O)(=O)Nc2cccnc2)cc1`, the activity change vs negative control was -2.7% (active). `CC(NC(=O)c1ccc(Br)cc1)c1ccc2c(c1)CCCC2` (stereo unspecified) was tested, and the activity change vs negative control was 62.8%. With `Cc1nc(SCC(=O)NCC2CCCO2)c2c3c(sc2n1)CCCC3` (stereo unspecified) the activity change vs negative control was 32.5%. With `CNC(=O)CSc1nnc(-c2ccco2)n1-c1ccc(C)cc1` the activity change vs negative control was -1.9% (active). `CCOc1ccc(C(=O)N/N=C/c2cc([N+](=O)[O-])cs2)cc1` gave an activity change vs negative control of 5.6%. With `Cc1cccc(C(=O)NC(=S)N(C)C2CCCCC2)c1` the activity change vs negative control was 46.3%. `Cc1ccc(NC(=O)CSc2nnc(-c3cccnc3)n2-c2ccc(C)cc2)cc1` showed an activity change vs negative control of 12.3%. `COC(=O)CSc1nnc(COc2ccc3ccccc3c2)o1` showed an activity change vs negative control of 11.8%. For `O=C(Nc1cccnc1)c1ccc(COc2cc(Cl)ccc2Cl)o1`, the activity change vs negative control was -5.5% (active). `CSc1nc(C)c2c(n1)N(c1ccc(C(C)C)cc1)CC2` was tested, and the activity change vs negative control was -2.7% (active). `COC(=O)c1ccc(C(=O)NC(=S)Nc2nc3c(s2)CCCC3)cc1` was tested, and the activity change vs negative control was 37.8%. Work on `COc1ccc(S(=O)(=O)N2CCCC(C(=O)Nc3ccc(OC)c(OC)c3)C2)cc1` (stereo unspecified) yielded an activity change vs negative control of 5.6%. `C=CCN(CC=C)C(=S)NC(=O)c1ccc(OC)cc1` was tested, and the activity change vs negative control was 31.6%. `CCOc1cc(N2CCOCC2)c(OCC)cc1NC(=O)CCC1CCCC1` showed an activity change vs negative control of 104%. `Cn1ncc2c(O/N=C(\N)c3ccc(C(F)(F)F)cc3)ncnc21` was tested, and the activity change vs negative control was 7.4%. For `O=C(NC(=S)N1CCN(c2nc(-c3ccccc3)cs2)CC1)c1cncc(Br)c1`, the activity change vs negative control was 76.4%. In the case of `Nc1nonc1-n1nnc(C(=O)N/N=C/c2cccc(Cl)c2Cl)c1CN1CCCC1`, the activity change vs negative control is reported as 5.3%. `CCc1c(C)sc(NC(=O)CN2CCN(C(=O)c3ccco3)CC2)c1C(=O)OC` was tested, and the activity change vs negative control was 44.4%. `CC(/C=C1\SC(=S)N(NS(=O)(=O)c2ccc(C)cc2)C1=O)=C\c1ccccc1` gave an activity change vs negative control of 32.4%. Molecule `Cc1ccc(C(=O)N2CCN(c3ccccc3)CC2)cc1S(=O)(=O)N1CCCC1` has an activity change vs negative control of 29.7%. `Cc1cc(C)n(-c2nc3sc4c(c3c(=O)[nH]2)CCCC4)n1` gave an activity change vs negative control of 28%. With `COc1ccc(CCNC(=O)C(=O)Nc2ccc3c(c2)OCO3)cc1OC` the activity change vs negative control was 8.8%. `O=C1NC(=S)S/C1=C\c1ccc2ccccc2c1` was tested, and the activity change vs negative control was 75.1%. Molecule `O=C(COc1ccc2c3c(c(=O)oc2c1)CCC3)N[C@@H](Cc1ccccc1)C(=O)O` has an activity change vs negative control of 31.1%. In the case of `CCc1ccc(NC(=O)C(=O)NNC(=O)c2ccc(OC)cc2)cc1`, the activity change vs negative control is reported as 122%. In the case of `Cc1ccc(NC(=O)CN2C(=O)S/C(=C\c3ccc(-c4cccc(C(=O)O)c4C)o3)C2=O)cc1`, the activity change vs negative control is reported as -4% (active). Work on `O=C(NC(=S)NCc1ccccc1)c1ccc(Br)o1` yielded an activity change vs negative control of 93.4%. With `CC1CCc2c(sc3[nH]c(=S)n(C)c(=O)c23)C1` (stereo unspecified) the activity change vs negative control was 100%. With `CCc1nc(C)ccc1OCC(=O)N1CCc2c([nH]c3ccccc23)C1c1ccccn1` (stereo unspecified) the activity change vs negative control was -3.7% (active). With `Cc1ccc(C)n1-n1c(C)nc2scc(-c3ccccc3)c2c1=O` the activity change vs negative control was -3.2% (active). For `O=C(NC(=S)N1CCc2ccccc21)c1ccc(Br)o1`, the activity change vs negative control was 41%. Work on `CCCOc1ccc(-c2c(C(=O)N/N=C/c3ccccc3OCC)nnn2-c2nonc2N)cc1` yielded an activity change vs negative control of 11.7%. `CCOC(=O)c1nnn(CC(=O)Nc2cccc(F)c2)c1C(=O)OCC` showed an activity change vs negative control of 14.1%. `CC(=O)c1ccc(N2CCN(C(=O)Cc3ccccc3)CC2)c(F)c1` was tested, and the activity change vs negative control was -0.2% (active). For `Cc1ccc(-c2c(=O)n(O)c3ccccc3[n+]2[O-])cc1`, the activity change vs negative control was 88.6%. With `Cc1ccc2[nH]c(=O)c(C(c3nnnn3C3CCCC3)N3CCCc4ccccc43)cc2c1` (stereo unspecified) the activity change vs negative control was 27.9%. `Cc1cccc(NC(=O)C(=O)NNC(=O)c2ccc(C(C)(C)C)cc2)c1` was tested, and the activity change vs negative control was 134%. `COc1ccc(C(=O)NNC(=O)C(=O)NC2CCCCC2)cc1` gave an activity change vs negative control of 20.2%. Work on `Cc1ccc(C(C)C)c(OCc2n[nH]c(=S)o2)c1` yielded an activity change vs negative control of 32.2%.
